Among the data in PubChem BioAssay (NCATS) are Potency and outcome values, retold here.

Assay [1] can be described thus: qHTS to identify inhibitors of the type 1 interferon - major histocompatibility complex class I in skeletal muscle: primary screen against the NCATS Pharmaceutical Collection (AID 1347407).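 Also: luminescence of HiBiT knocked into endogenous HLA-B as interferon-induced MHC class I level.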 The procedure, abridged:
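HLA-B HiBiT myoblasts, dexamethasone-free growth medium + 4 ng/ml IFN-b; compounds pinned 1 h after seeding, […] from 46 uM; 24 h, 37 C, 5% CO2; lytic HiBiT detection, 10 min RT, luminescence.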
In general terms: In qHTS, concentration-response curves come from the screen itself.

Assay [2] deals with Protein phosphatase 1D (Homo sapiens) (UniProt O15297). Put plainly: RapidFire Mass Spectrometry qHTS Assay for Modulators of WT P53-Induced Phosphatase 1 (WIP1) (AID 1347424).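 Also: amount of dephosphorylated VEPPL-S-QETFS peptide product formed by WIP1.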 Also: potency is read from the fitted curve at half-maximal effect. In a few lines:
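WIP1 (10 nM final) was preincubated 1 h at room temperature with compounds in Tris-HCl pH 7.5, 30 mM MgCl2, TCEP, EGTA, BSA; 2 uM VEPPL-pS-QETFS phosphopeptide was added for 5 min, quenched with formic acid, and dephosphorylated product quantified by RapidFire MS.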

Assay [3] shares this target. The experiment in a line: Rhodamine-PBP qHTS Assay for Modulators of WT P53-Induced Phosphatase 1 (WIP1) (AID 1347425). The procedure, abridged:
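Read-out: Rhodamine-PBP fluorescence (ex 525/em 598 nm) for released Pi, read each minute for 11 min after adding 10 uM VEPPL-pS-QETFS; signal taken as f1 minus pre-substrate f0. Enzyme 5 nM WIP1 with 1 hr room-temperature compound preincubation.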

Assay [4] is described as follows: Primary qHTS for inhibitors of La Crosse Virus (LACV) - induced cell death in SH-SY5Y cells (AID 1508616).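 Also: top concentration of the series differs between compounds; higher means more rescue of cells from virus-induced death.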 In a few lines:
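Protection against LACV-induced cell death is scored in SH-SY5Y cells exposed to compounds and virus (0.01 MOI) for 6 days. Data normalized to virus-infected DMSO wells and virus-free DMSO wells.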

Assay [5] in a line: qHTS for inhibitors of adenylyl cyclases using a fission yeast platform: a pilot screen against the NCATS LOPAC library (AID 1347410). In a few lines:
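Read-out: fbp1-GFP fluorescence by laser scanning cytometry (488 nm laser), a gain of signal when AC/cAMP-PKA signalling is inhibited. Strain CHP2027 expressing AC9, GNAS and PDE4D2; compounds at up to 57 µM; 18 h, 30C.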

Assay [6] concerns the target Calcium and integrin-binding protein 1 (Homo sapiens) (UniProt Q99828). The experiment in a line: Confirmatory qHTS for Identification of Calcium Integrin Binding Protein 1 (CIB1) Competitor (AID 1508617). Also: potency is read from the fitted curve at half-maximal effect; nearly all actives have a fitted effect of over 65% in size. The conditions noted are these: CIB1 binding competition assay, biochemical qHTS. The procedure, abridged:
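Fluorescence polarization competition: CIB1-GST (1 uM final) in 5 mM HEPES pH 7.4, 125 mM NaCl, 5 mM CaCl2, 0.01% Tween20 preincubated 15 min RT with compound (up to 114 uM), then FITC-alphaIIb peptide (100 nM) added, 15 min RT.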

The nature of assay [7]: qHTS to identify inhibitors of the type 1 interferon - major histocompatibility complex class I in skeletal muscle: primary screen against the NCATS Mechanism Interrogation Plate v5.0 (MIPE) Libary (AID 1347411). Also: nearly all actives have a fitted effect of over 65% in size. In a few lines: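 Luminescence from HiBiT-tagged endogenous HLA-B*08:01 served as the MHC class I read-out. CRISPR-engineered C25cl48 human myoblasts received 4.0 ng/ml IFN-beta plus compound for 24 hrs, with an 11-point, 1:3 series topping at 46 uM final.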

Assay [8] can be described thus: Validation qHTS assay for inhibitors of Activation Induced Cytidine Deaminase (AID): UDG Counterscreen signal (AID 1347427). In a few lines:
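Counterscreen read of UDG activity (2 U/mL, 4/3x) in the FRET deamination format with AID (1 uM, 4/3x), DJC20/DJC23 substrates (250 nM, 4x), 4 h at room temperature. NaOH stop, fluorescence at 560 ex/665 em.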

Assay [9] concerns the target Single-stranded DNA cytosine deaminase (Homo sapiens) (UniProt Q9GZX7). Put plainly: Validation qHTS assay for inhibitors of Activation Induced Cytidine Deaminase (AID): AID signal (AID 1347429). The procedure, abridged: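 Fluorescence at 540 nm excitation and 590 nm emission reports ssDNA cytosine deamination by AID, with UDG in the same well. Compound-treated reactions ran 4 hr at room temperature with DJC20/DJC23 substrate, followed by 30 min NaOH treatment.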

A number with no mark means an inactive call. Records with an inconclusive call do not appear. A call without a number means that no potency is given here. Activity calls are given as the source filed them. Calls follow the shape of the dose curve; as a rule, active = well fitted curve in the direction sought with a large enough effect; inconclusive = small, poorly fitted or top-dose-only effect, or another doubt; inactive = no such curve, though single readings can be large; an effect the other way counts as inactive or inconclusive.

Chain of Protein phosphatase 1D (Homo sapiens) (O15297 whole entry, looked up): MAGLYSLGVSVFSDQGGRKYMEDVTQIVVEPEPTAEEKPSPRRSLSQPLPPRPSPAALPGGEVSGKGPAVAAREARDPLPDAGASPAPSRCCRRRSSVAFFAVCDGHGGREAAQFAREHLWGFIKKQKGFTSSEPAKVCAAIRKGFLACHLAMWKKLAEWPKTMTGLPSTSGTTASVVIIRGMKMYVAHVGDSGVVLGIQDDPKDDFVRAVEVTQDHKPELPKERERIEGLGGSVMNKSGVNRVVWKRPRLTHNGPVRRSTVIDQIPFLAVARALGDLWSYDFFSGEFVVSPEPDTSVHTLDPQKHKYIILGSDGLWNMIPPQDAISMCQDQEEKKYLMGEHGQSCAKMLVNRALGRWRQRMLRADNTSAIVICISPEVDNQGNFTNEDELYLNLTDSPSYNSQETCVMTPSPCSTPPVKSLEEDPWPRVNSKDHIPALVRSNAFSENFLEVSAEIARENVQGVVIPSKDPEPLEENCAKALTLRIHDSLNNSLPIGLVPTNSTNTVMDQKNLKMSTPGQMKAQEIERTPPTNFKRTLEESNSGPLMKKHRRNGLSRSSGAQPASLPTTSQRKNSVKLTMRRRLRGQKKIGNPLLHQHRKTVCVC
Chain of Calcium and integrin-binding protein 1 (Homo sapiens) (Q99828 whole entry, looked up): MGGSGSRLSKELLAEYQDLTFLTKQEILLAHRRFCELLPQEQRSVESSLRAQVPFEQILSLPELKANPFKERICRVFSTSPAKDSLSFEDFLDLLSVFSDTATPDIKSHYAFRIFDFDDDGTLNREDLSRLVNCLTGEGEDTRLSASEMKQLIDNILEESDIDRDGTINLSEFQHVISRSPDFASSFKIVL
Chain of Single-stranded DNA cytosine deaminase (Homo sapiens) (Q9GZX7 whole entry, looked up): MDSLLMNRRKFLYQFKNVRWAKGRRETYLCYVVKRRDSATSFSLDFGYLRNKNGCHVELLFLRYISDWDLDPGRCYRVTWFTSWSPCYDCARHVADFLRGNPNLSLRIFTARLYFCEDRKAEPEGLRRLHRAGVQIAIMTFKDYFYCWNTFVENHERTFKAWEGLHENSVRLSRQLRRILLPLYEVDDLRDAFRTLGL

With `Clc1ccccc1-c1nc(-c2ccncc2)no1`, the Potency result in assay [1], in assay [2] and in assay [4] was “inactive” throughout. For the same compound, in [3], the call was inactive.
Take `CC(=O)SCC(CC(=O)c1ccc(C)cc1)C(=O)O` (configuration not stated): the Potency entry in [1], in assay [2] and in [4] was “inactive” each time. Moreover, the call in assay [3] was inactive.
`COc1cc2c3cc1Oc1cc(ccc1O)C[C@@H]1c4c(cc(OC)c(O)c4Oc4ccc(cc4)C[C@@H]3N(C)CC2)CC[N+]1(C)C`: the Potency result in assay [1], in [2] and in [4] was “inactive” throughout. Further, in [3], the outcome was inactive.
`O=C(O)Cc1ccc2c(c1)C(=O)c1ccccc1CO2`: the Potency result in assay [1], in assay [2] and in [4] was “inactive” in each case. In addition, the compound was called inactive in [3].
On to `Cc1ccc(C(=O)c2ccc(CC(=O)O)n2C)cc1`, for which the Potency entry in assay [1], in assay [2] and in [4] was “inactive” each time. For the same compound, in [3], the compound was called inactive.
Turning to `CCN(CC)CCCCNc1ncc2cc(-c3c(Cl)cccc3Cl)c(NC(=O)NC(C)(C)C)nc2n1`, the call in [5] was inactive.
On to `NS(=O)(=O)c1ccc(-n2nc(C(F)(F)F)cc2-c2ccc(Cl)cc2)cc1`, for which the compound was classed as inactive in assay [5].
`O=C(Nc1ccc(C(=O)O)c(O)c1)c1ccccc1`: the Potency result in [1], in assay [2] and in [4] was “inactive” throughout. In [3], the call was inactive.
`COc1cc(NC(C)CCCN)c2ncccc2c1` (configuration not stated): the Potency entry in assay [1], in assay [2] and in assay [4] was “inactive” in each case.
Regarding `CCCCCCCCCCCC(=O)[O][Sn]([CH2]CCC)([CH2]CCC)[O]C(=O)CCCCCCCCCCC`, the Potency entry in [1], in [2] and in [4] was “inactive” in each case.
For `Brc1cc2c(cc1[C@H]1Nc3ccccc3[C@H]3C=CC[C@H]31)OCO2`, in [5], the compound was called inactive.
In the case of `O=Cc1ccc(O)c(O)c1O`, the Potency result in assay [1] and in [4] was “inactive” each time.
As to `CC(C(=O)O)c1ccc2c(c1)[nH]c1ccc(Cl)cc12` (configuration not stated), the Potency entry in [1] and in assay [4] was “inactive” each time.
For `CC(C)(C)c1nnc(NS(=O)(=O)c2ccc(N)cc2)s1`, the Potency result in [1], in [2] and in assay [4] was “inactive” each time.
As to `O=C(CCc1ccncc1)NNC(=O)N1Cc2ccccc2Oc2ccc(Cl)cc21`, the outcome in [5] was inactive.
As for `Cc1cc(O)c2ccccc2c1O`, the Potency entry in assay [1] and in assay [4] was “inactive” each time. In addition, the result in [3] was inactive.
For the compound `N[C@H](CCCP(=O)(O)O)C(=O)O`, the result in [5] was inactive.
Consider `O=C(OCc1ccccc1)c1ccccc1`, for which the Potency result in [1], in assay [2] and in assay [4] was “inactive” in each case. The outcome in assay [3] was inactive.
For the compound `O=C(CCN1CCN(CCO)CC1)N1c2ccccc2Sc2ccc(C(F)(F)F)cc21`, the Potency result in assay [1], in assay [2] and in assay [4] was “inactive” each time. In addition, in assay [3], the compound was classed as inactive.
For the compound `Nc1ccc(C(=O)O)c(O)c1`, the Potency entry in assay [1], in assay [2] and in assay [4] was “inactive” in each case. Besides, the compound was classed as inactive in assay [3].
On to `CN(C)c1nc(N)c(C(=O)N=C(N)N)nc1Cl`, for which the compound was called inactive in assay [5].
Turning to `Nc1ccc(O)c([N+](=O)[O-])c1`, the Potency entry in [1] and in assay [4] was “inactive” each time. Moreover, the Potency in assay [2] was 35.5 µM (active); in [6], 50.1 µM (active).
On to `CC(=O)c1ccc(OCC(=O)N2CCCCC2)cc1`, for which the Potency entry in assay [1], in assay [2] and in [4] was “inactive” each time. For the same compound, the outcome in assay [3] was inactive.
On to `COc1ccc(-c2cc(=S)ss2)cc1`, for which the Potency entry in [1], in [2] and in [4] was “inactive” in each case.
As for `C=CCCCCCCCCC(=O)O`, the Potency entry in [1], in assay [2] and in assay [4] was “inactive” each time. In addition, the compound was classed as inactive in assay [3].
`O=C(/C=C/c1ccccc1)NCCO`: the Potency entry in [1], in assay [2] and in assay [4] was “inactive” in each case. Besides, in assay [3], the result was inactive.
With `CC[C@H]1OC(=O)[C@H](C)[C@@H](O[C@H]2C[C@@](C)(OC)[C@@H](O)[C@H](C)O2)[C@H](C)[C@@H](O[C@@H]2O[C@H](C)C[C@H](NC)[C@H]2O)[C@](C)(O)C[C@@H](C)CN(C)[C@H](C)[C@@H](O)[C@]1(C)O`, the compound was classed as inactive in assay [5].
Consider `Cc1ccc(O)c(-n2nc3ccccc3n2)c1`, for which the Potency result in assay [1], in [2] and in assay [4] was “inactive” throughout. The call in assay [3] was inactive.
In the case of `CCCCN(CC)c1nc(C)nc2c1c(C)cn2-c1c(C)cc(C)cc1C`, the compound was called inactive in assay [5].
As to `Nc1ccc(O)c(C(=O)O)c1`, the Potency entry in assay [1] and in assay [4] was “inactive” in each case. For the same compound, the Potency in assay [2] is 17.8 µM (active).
As for `O=C(O)c1ccccc1Nc1cccc(C(F)(F)F)c1`, the Potency entry in assay [1] and in [4] was “inactive” throughout.
As for `CCCCCCCCCCCCOCCO`, the Potency result in assay [1], in assay [2] and in assay [4] was “inactive” throughout. The compound was called inactive in assay [3].
For `CNC(=O)c1c(I)c(NC(=O)CCCCC(=O)Nc2c(I)c(C(=O)O)c(I)c(C(=O)NC)c2I)c(I)c(C(=O)O)c1I`, the Potency entry in assay [1], in [2] and in assay [4] was “inactive” throughout. Besides, the compound was classed as inactive in assay [3].
`O=C(NOCC1CC1)c1cc(Br)c(F)c(F)c1Nc1ccc(I)cc1Cl`: the compound was called inactive in assay [5].
As to `c1cnc2c(c1)ccc1cccnc12`, the outcome in assay [5] was inactive.
Same read-out and setting: with `CN[C@H](CC(C)C)C(=O)N[C@H]1C(=O)N[C@@H](CC(N)=O)C(=O)N[C@H]2C(=O)N[C@H]3C(=O)N[C@H](C(=O)N[C@H](C(=O)O)c4cc(O)cc(O)c4-c4cc3ccc4O)[C@H](O)c3ccc(c(Cl)c3)Oc3cc2cc(c3O[C@@H]2O[C@H](CO)[C@@H](O)[C@H](O)[C@H]2O[C@H]2C[C@](C)(N)[C@H](O)[C@H](C)O2)Oc2ccc(cc2Cl)[C@H]1O` the entry was “inactive”.
As for `Nc1c(CC(=O)O)cccc1C(=O)c1ccc(Br)cc1`, the Potency result in assay [1] and in assay [4] was “inactive” each time. Further, the compound was classed as inactive in [3].
With `CCCOC(=O)c1ccc(O)cc1`, the Potency result in [1], in [2] and in assay [4] was “inactive” throughout. Further, the result in assay [3] was inactive.
As to `NCCO`, the Potency entry in assay [1], in [2] and in assay [4] was “inactive” each time. Besides, the compound was called inactive in [3].
As to `Nc1nc2ccc([N+](=O)[O-])cc2s1`, the Potency entry in assay [1], in [2] and in assay [4] was “inactive” in each case.
`CCNc1nc2c(ncn2[C@H]2C[C@H](O)[C@@H](CO)O2)c(=O)[nH]1`: the outcome in assay [5] was inactive.
For `CN(C)[C@@H]1C(=O)C(C(=O)NCN2CCCC2)=C(O)[C@@]2(O)C(=O)C3=C(O)c4c(O)cccc4[C@@](C)(O)C3C[C@@H]12` (some centres not stated), the Potency result in assay [1] and in assay [4] was “inactive” each time. Moreover, the compound was classed as inactive in [3].
As to `S=c1[nH]c(-c2ccccc2)cn1-c1ccccc1`, the compound was classed as inactive in assay [5].
Regarding `Nc1cc(-c2ccncc2)c[nH]c1=O`, the Potency entry in assay [1] and in [4] was “inactive” each time. The Potency in assay [2] was 22.4 µM (active).
Regarding `O=C1NC(=O)/C(=C/c2ccc(-c3ccc(F)cc3O)o2)S1`, the Potency result in assay [7], in [8], in assay [9] and in assay [4] was “inactive” throughout.
As to `CN(C)c1ccc(C(=C2C=CC(=[N+](C)C)C=C2)c2ccccc2)cc1`, the Potency entry in assay [2] is “inactive”.
On to `C=CCc1cccc(/C=N/NC(=O)CN2CCN(Cc3ccccc3)CC2)c1O`, for which, in [7], the Potency result is “inactive”.
